# Results reported in PubChem BioAssay (Tox21).
# “And” between values parts separate entries of the source, which are not always exact repeats. Equal values may be shown once. Records with an inconclusive call do not appear. Where a call stands in place of a potency, no number is given. Where a structure was tested more than once in an assay, its records may differ in their call. The source made the active and inactive calls. Unless noted, the call rests on the fitted dose curve; in most records, active means well fitted curve in the direction sought with a large enough effect in the repeat runs; inconclusive means weak or mixed curves; inactive means no such curve, though single readings can be large; an effect the other way counts as inactive or inconclusive.
# Experiments:
# [1] = qHTS assay to identify small molecule agonists of the RXR signaling pathway - cell viability counter screen (AID 1159529); further: nearly all actives have a fitted effect of over 50% in size; further: potency means the concentration at half of the fitted maximal effect;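 on activity change, negative = cytotoxicity: HEK 293T cells carrying an RXR-alpha UAS beta-lactamase reporter; series mostly up to about 77 µM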
# Procedure, shortened: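 Counter screen: CellTiter-Glo luminescence. Cells: RXR-alpha-UAS-bla HEK 293T. Medium: 2% charcoal-stripped FBS. Treatment: 16 h, 37 C. Reagent incubation: 30 min, RT.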
# [2] = qHTS assay to identify small molecule antagonists of the retinoid acid receptor (RAR) signaling pathway - cell viability counter screen (AID 1159551); further: nearly all actives have a fitted effect of over 35% in size
# Procedure, shortened: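 Cytotoxicity counter screen in C3RL4 cells: 6 h compound exposure with 1 uM retinol (final), viability from cellular ATP by luminescence.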
# [3] = qHTS assay to identify small molecule agonists of the retinoic acid receptor (RAR) signaling pathway (AID 1159553)
# Procedure, shortened: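 Agonist activity was scored in C3RL4 cells bearing a retinoic acid response element luciferase construct. Cells were treated with compounds for 6 hr at 37 C, and luciferase signal was measured as luminescence.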
# [4] = qHTS assay to identify small molecule antagonists of the estrogen related receptor (ERR) signaling pathway from Tox21 library - cell viability counter screen (AID 1224834); further: nearly all actives have a fitted effect of over 30% in size; further: potency means the concentration at half of the fitted maximal effect
# Procedure, shortened: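 Cytotoxicity of test substances is gauged in the same ERR cells used for the antagonist screen, after 17.5 h of compound treatment at 37 C, by CellTiter-Fluor fluorescence measured after 30 min.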
# [5] = molecular target: Luciferin 4-monooxygenase (Photinus pyralis) (UniProt P08659); assay: qHTS assay to identify small molecule inhibitors of firefly luciferase (AID 1224835); further: nearly all actives have a fitted effect of over 25% in size; further: potency means the concentration at half of the fitted maximal effect; on activity change, negative = inhibition: series mostly up to about 120 µM
# Sequence of Luciferin 4-monooxygenase (Photinus pyralis) (P08659 whole entry, looked up): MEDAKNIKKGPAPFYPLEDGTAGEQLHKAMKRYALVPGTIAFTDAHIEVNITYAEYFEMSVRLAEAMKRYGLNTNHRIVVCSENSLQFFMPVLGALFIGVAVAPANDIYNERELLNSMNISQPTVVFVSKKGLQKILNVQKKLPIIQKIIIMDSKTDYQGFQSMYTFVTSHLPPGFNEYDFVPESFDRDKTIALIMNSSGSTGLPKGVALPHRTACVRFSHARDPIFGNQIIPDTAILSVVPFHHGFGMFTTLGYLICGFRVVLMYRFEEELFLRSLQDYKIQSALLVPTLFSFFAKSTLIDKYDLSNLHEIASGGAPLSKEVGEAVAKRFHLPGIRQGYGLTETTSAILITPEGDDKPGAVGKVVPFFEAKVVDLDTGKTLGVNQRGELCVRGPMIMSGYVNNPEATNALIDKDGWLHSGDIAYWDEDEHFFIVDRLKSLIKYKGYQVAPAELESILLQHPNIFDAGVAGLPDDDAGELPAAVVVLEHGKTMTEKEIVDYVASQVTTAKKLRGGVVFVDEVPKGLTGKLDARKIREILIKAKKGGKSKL
# Procedure, shortened: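 Quantitative HTS format; KM concentrations of both substrates. Purified P. pyralis FLuc activity quantified from luminescence images.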
# [6] = qHTS assay to identify small molecule agonists of the constitutive androstane receptor (CAR) signaling pathway - cell viability counter screen (AID 1224836); further: series mostly up to about 92 µM; nearly all actives have a fitted effect of over 45% in size
# Procedure, shortened: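 Double-stable HepG2 hepatoma cells (hCAR plus CYP2B6-2.2kb) are treated for 23 h at 37 C with test compounds in 15-point concentration series. PK11195 at 0.75 uM final is co-added. Cell viability is quantified by CellTiter-Fluor.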
# [7] = qHTS assay to identify small molecule antagonists of the constitutive androstane receptor (CAR) signaling pathway - cell viability counter screen (AID 1224837); further: series mostly up to about 92 µM; nearly all actives have a fitted effect of over 45% in size
# Procedure, shortened: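 Multiplexed cytotoxicity read-out for the CAR antagonist screen: double-stable HepG2-CYP2B6-hCAR cells co-treated with 50 nM CITCO (final) and compound over 15 concentrations, incubated 23 hr, then assessed by CellTiter-Fluor fluorescence.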
# [8] = molecular target: Nuclear receptor subfamily 1 group I member 3 (Homo sapiens) (UniProt Q14994); assay: qHTS assay to identify small molecule antagonists of the constitutive androstane receptor (CAR) signaling pathway (AID 1224838); further: nearly all actives have a fitted effect of over 40% in size; further: potency means the concentration at half of the fitted maximal effect
# Sequence of Nuclear receptor subfamily 1 group I member 3 (Homo sapiens) (Q14994 whole entry, looked up): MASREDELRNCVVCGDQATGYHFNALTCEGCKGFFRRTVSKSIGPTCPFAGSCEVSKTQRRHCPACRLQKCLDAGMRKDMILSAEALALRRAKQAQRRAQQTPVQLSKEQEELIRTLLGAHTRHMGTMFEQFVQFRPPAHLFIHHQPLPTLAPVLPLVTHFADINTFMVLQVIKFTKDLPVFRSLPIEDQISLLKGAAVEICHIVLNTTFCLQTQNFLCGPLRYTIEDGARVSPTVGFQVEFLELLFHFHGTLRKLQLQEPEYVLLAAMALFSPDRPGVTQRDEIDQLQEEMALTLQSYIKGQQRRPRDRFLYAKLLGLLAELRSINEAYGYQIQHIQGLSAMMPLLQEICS
# Procedure, shortened: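 Compounds were titrated across 15 concentrations onto HepG2 cells double-stably expressing hCAR and a CYP2B6-2.2kb reporter, together with 50 nM CITCO (final). After 24 h at 37 C, luciferase activity was measured by luminescence.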
# [9] = molecular target: Nuclear receptor subfamily 1 group I member 3 (Homo sapiens) (UniProt Q14994); assay: qHTS assay to identify small molecule agonists of the constitutive androstane receptor (CAR) signaling pathway (AID 1224839); further: nearly all actives have a fitted effect of over 15% in size; further: potency means the concentration at half of the fitted maximal effect;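 on activation: HepG2 cells stably carrying human CAR and a CYP2B6 luciferase reporter; series mostly up to about 92 µM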
# Procedure, shortened: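 Readout: firefly luciferase luminescence via ONE-Glo. System: HepG2 double-stable for hCAR and CYP2B6-2.2kb. Conditions: 15-point compound titration, PK11195 at 0.75 uM final, 24 h incubation.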
# [10] = qHTS assay to identify small molecule antagonists of the estrogen related receptor signaling pathway with the pleiotropic PPARgamma coactivator (PGC) from Tox21 10K library - cell viability counter screen (AID 1224840; active means well fitted cell-killing curve with a large enough effect in the repeat runs, not every such curve was filed as active; further: nearly all actives have a fitted effect of over 40% in size; further: potency means the concentration at half of the fitted maximal effect)
# Procedure, shortened: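 Step one, plate 2,000 PGC/ERR cells per well; step two, incubate 6 h at 37 C/5% CO2; step three, pin-transfer compounds; step four, incubate 17.5 h; step five, add CellTiter-Fluor and read fluorescence after 30 min.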
# [11] = qHTS assay to identify small molecule agonists of the estrogen related receptor signaling pathway with the pleiotropic PPARgamma coactivator (PGC) from Tox21 10K library (AID 1224842); further: nearly all actives have a fitted effect of over 15% in size
# Procedure, shortened: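 PGC/ERR reporter cells (NTP line) were seeded 2,000 per well, rested 6 h at 37 C/5% CO2, then pin-dosed with compounds in DMSO for 18 h at 37 C; luciferase read by One-Glo luminescence after 30 min at room temperature.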
# [12] = qHTS assay to identify small molecule antagonists of the retinoic acid receptor (RAR) signaling pathway (AID 1159552; further: nearly all actives have a fitted effect of over 50% in size; further: potency means the concentration at half of the fitted maximal effect)
# Procedure, shortened: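 Antagonism of retinol-induced RARE reporter activity was measured in C3RL4 cells. Exposure to compounds and 1 uM final retinol lasted 6 hr at 37 C, with luminescence as endpoint.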
# [13] = molecular target: Thyrotropin receptor (Homo sapiens) (UniProt P16473); assay: qHTS assay to identify small molecule agonists of the thyroid stimulating hormone receptor (TSHR) signaling pathway (AID 1224843; calls by dose curve; further: nearly all actives have a fitted effect of over 45% in size; further: potency means the concentration at half of the fitted maximal effect)
# Sequence of Thyrotropin receptor (Homo sapiens) (P16473 whole entry, looked up): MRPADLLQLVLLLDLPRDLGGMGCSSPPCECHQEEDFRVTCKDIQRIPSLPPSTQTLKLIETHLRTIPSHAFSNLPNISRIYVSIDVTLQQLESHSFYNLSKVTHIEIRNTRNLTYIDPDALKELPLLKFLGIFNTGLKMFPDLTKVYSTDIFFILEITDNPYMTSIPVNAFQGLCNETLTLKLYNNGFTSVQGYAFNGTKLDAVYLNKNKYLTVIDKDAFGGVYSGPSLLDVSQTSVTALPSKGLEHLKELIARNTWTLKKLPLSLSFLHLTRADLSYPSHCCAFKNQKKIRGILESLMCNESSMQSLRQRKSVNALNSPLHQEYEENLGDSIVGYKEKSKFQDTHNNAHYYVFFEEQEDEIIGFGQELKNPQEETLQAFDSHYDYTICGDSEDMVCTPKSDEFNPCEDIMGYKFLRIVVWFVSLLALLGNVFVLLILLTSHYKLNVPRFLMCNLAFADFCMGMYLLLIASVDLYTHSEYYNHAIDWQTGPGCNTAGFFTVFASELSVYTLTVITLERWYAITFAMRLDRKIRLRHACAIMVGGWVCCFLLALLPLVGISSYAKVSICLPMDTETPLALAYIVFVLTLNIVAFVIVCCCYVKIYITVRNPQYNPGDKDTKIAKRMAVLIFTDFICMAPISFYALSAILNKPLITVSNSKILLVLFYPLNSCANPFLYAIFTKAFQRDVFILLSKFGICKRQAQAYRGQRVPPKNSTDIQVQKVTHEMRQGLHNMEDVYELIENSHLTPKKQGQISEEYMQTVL
# Procedure, shortened: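 Cell line HEK293 with TSHR; density 800/well. Exposure 30 min RT. Readout HTRF cAMP (cAMP-d2/anti-cAMP-cryptate), 1 h RT before reading.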
# [14] = qHTS assay to identify small molecule antagonists of the estrogen related receptor signaling pathway with the pleiotropic PPARgamma coactivator (PGC) from Tox21 10K library (AID 1224841; call rule not given here; further: actives are mostly falling curves and most rising ones were filed inactive; nearly all actives have a fitted effect of over 50% in size; further: potency means the concentration at half of the fitted maximal effect; on activity, negative = inhibition: series mostly up to about 92 µM)
# Procedure, shortened: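 Antagonism in this quantitative HTS is taken from loss of luciferase signal in PGC/ERR cells. Cells (2,000/well) are treated with compounds in DMSO after a 6 h settling period and read by One-Glo luminescence after 18 h.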
# [15] = qHTS assay to identify small molecule antagonists of the estrogen related receptor (ERR) signaling pathway - cell viability counter screen (AID 1224818);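 further: series mostly up to about 46 µM; viability measured after 17.5 h of compound exposure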
# Procedure, shortened: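 Cells carrying the ERR pathway reporter were seeded and incubated for 6 hours before compound addition. After a 17.5-hour exposure at 37 C, live-cell protease activity was measured by CellTiter-Fluor fluorescence following 30 minutes of incubation.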
# [16] = qHTS assay to identify small molecule antagonists of the estrogen related receptor signaling pathway with the pleiotropic PPARgamma coactivator (PGC) cell viability counter screen (AID 1224822;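 further: series mostly up to about 46 µM; viability read after 17.5 h compound exposure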)
# Procedure, shortened: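 Seed PGC/ERR cells (2,000/well); incubate 6 h at 37 C/5% CO2; pin-transfer compounds in DMSO; incubate 17.5 h at 37 C; add CellTiter-Fluor; after 30 min read fluorescence.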
compound,measurement,setting,value
CC(C)CCCCCCCCCCCCCCC(=O)O,Potency,[1],inactive
same,Potency,[2],inactive
same,Potency,[3],inactive
same,Potency,[4],inactive
same,Potency,[5],35.6 µM (active)
same,Potency,[6],inactive
same,Potency,[7],inactive
same,Potency,[8],inactive
same,Potency,[9],inactive
same,Potency,[10],inactive
same,Potency,[11],inactive
CCN(C(=O)N(CC)c1ccccc1)c1ccccc1,Potency,[1],inactive
same,Potency,[2],inactive
same,Potency,[12],inactive
same,Potency,[5],inactive
same,Potency,[6],inactive
same,Potency,[7],inactive
same,Potency,[10],inactive
same,Potency,[11],inactive
same,Potency,[13],61.1 µM (active)
Nc1ccccc1O,Potency,[1],inactive
same,Potency,[2],inactive
same,Potency,[12],inactive
same,Potency,[5],inactive
same,Potency,[8],inactive
same,Potency,[9],24 µM (active)
same,Potency,[13],inactive
COC(=O)C1=C(C)NC(C)=C(C(=O)OCC(C)C)C1c1ccccc1[N+](=O)[O-] (stereo not drawn),Potency,[1],49 µM (active) and inactive
same,Potency,[2],inactive
same,Potency,[12],48.6 µM (active)
same,Potency,[5],inactive
same,Potency,[6],inactive
same,Potency,[7],inactive
same,Potency,[8],inactive
same,Potency,[10],27.3 µM (active) and inactive
same,Potency,[14],13.7 µM (active) and 21.1 µM (active)
same,Potency,[13],inactive
CCCC(=O)OC[C@@H](OC(=O)CCC)[C@@H](OC(=O)CCC)[C@H](Cn1c2nc(=O)[nH]c(=O)c-2nc2cc(C)c(C)cc21)OC(=O)CCC,Potency,[1],inactive
same,Potency,[2],inactive
same,Potency,[12],inactive
same,Potency,[5],inactive
same,Potency,[8],29.8 µM (active)
same,Potency,[9],inactive
same,Potency,[14],23.7 µM (active)
same,Potency,[13],inactive
CC(C)C(C)(C)C(C)(C)C(C)(C)S,Potency,[1],inactive
same,Potency,[2],inactive
same,Potency,[15],inactive
same,Potency,[16],inactive
same,Potency,[4],inactive
same,Potency,[5],inactive
same,Potency,[6],inactive
same,Potency,[7],inactive
same,Potency,[10],inactive
same,Potency,[13],inactive
Cc1cccc(S(=O)(=O)O)c1C,Potency,[1],inactive
same,Potency,[2],inactive
same,Potency,[3],inactive
same,Potency,[4],inactive
same,Potency,[5],inactive
same,Potency,[6],inactive
same,Potency,[7],inactive
same,Potency,[8],inactive
same,Potency,[10],inactive
same,Potency,[13],inactive
O=C1CCCCCN1SSN1CCCCCC1=O,Potency,[1],inactive
same,Potency,[2],inactive
same,Potency,[12],24.3 µM (active)
same,Potency,[5],inactive
same,Potency,[6],inactive
same,Potency,[8],27.3 µM (active)
same,Potency,[9],inactive
same,Potency,[11],inactive
same,Potency,[13],inactive
O=C1CCCc2c1cc1ccc3cccc4ccc2c1c34,Potency,[1],inactive
same,Potency,[2],inactive
same,Potency,[12],inactive
same,Potency,[5],11.4 µM (active)
same,Potency,[6],inactive
same,Potency,[8],inactive
same,Potency,[10],inactive
same,Potency,[13],inactive
O=C(O)c1c(Cl)cccc1Cl,Potency,[1],inactive
same,Potency,[2],inactive
same,Potency,[3],inactive
same,Potency,[4],inactive
same,Potency,[5],inactive
same,Potency,[6],inactive
same,Potency,[7],inactive
same,Potency,[8],inactive
same,Potency,[9],inactive
same,Potency,[10],inactive
same,Potency,[13],inactive
O=C(OC[C@H]1O[C@@H](OC(=O)c2cc(O)c(O)c(OC(=O)c3cc(O)c(O)c(O)c3)c2)[C@H](OC(=O)c2cc(O)c(O)c(OC(=O)c3cc(O)c(O)c(O)c3)c2)[C@@H](OC(=O)c2cc(O)c(O)c(OC(=O)c3cc(O)c(O)c(O)c3)c2)[C@@H]1OC(=O)c1cc(O)c(O)c(OC(=O)c2cc(O)c(O)c(O)c2)c1)c1cc(O)c(O)c(OC(=O)c2cc(O)c(O)c(O)c2)c1,"activity change, negative = cytotoxicity",[1],11.4% [at 15.8 µM] (inactive)
same,"activity change, negative = cytotoxicity",[2],-3.41% [at 19 µM] (inactive)
same,Potency,[3],inactive
same,Potency,[4],16.5 µM (active)
same,"activity change, negative = inhibition",[5],-18.6% [at 23.6 µM] (inactive)
same,"viability change, negative = cytotoxic",[6],-11.1% [at 19 µM] (inactive)
same,"activity, negative = inhibition",[8],-0.544% [at 19 µM] (inactive)
same,activation,[9],-3.23% [at 19 µM] (inactive)
same,"activity, negative = inhibition",[14],-8.46% [at 19 µM] (inactive)
same,activation,[11],-3.36% [at 19 µM] (inactive)
